Assay results published in PubChem BioAssay (NCATS).
Records with an inconclusive call do not appear. The source made the active and inactive calls. Unless noted, the call rests on the fitted dose curve; in most records, active means well fitted curve in the direction sought with a large enough effect; inconclusive means small, poorly fitted or top-dose-only effect, or another doubt; inactive means no such curve, though single readings can be large; an effect the other way counts as inactive or inconclusive.

Tests used:
[1] = biological target: Glucocorticoid receptor (Homo sapiens) (UniProt P04150); test: qHTS assay for small molecule agonists of glucocorticoid receptor signaling (AID 588532; active means well fitted curve in the direction sought with a large enough effect in the signal ratio, with a control signal flat; the % refers to the signal ratio;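 further: 100% = dexamethasone at 0.1 µM and 0% = DMSO only wells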); conditions: HeLa MMTV-bla, beta-lactamase ratio, agonist, 18 h; stronger effect = higher value; percent of dexamethasone control, DMSO zero
Outline: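 HeLa GRE-bla reporter cells; 18 h compound exposure at 37 C; 2 h CCF4 loading at room temperature; fluorescence at 460 and 530 nm; EC50 by Hill equation.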

[2] = biological target: Glucocorticoid receptor (Homo sapiens) (UniProt P04150); test: qHTS assay for small molecule antagonists of glucocorticoid receptor signaling (AID 588533; active means well fitted inhibition curve with a large enough effect in the signal ratio, with a control signal flat, not every such curve was filed as active; the % refers to the signal ratio; further: on the % scale 0 is the no-effect control and ±100 the full control effect); conditions: HeLa MMTV-bla, GRE beta-lactamase ratio, antagonist mode, 18 h; series mostly up to 76.8 µM
Outline: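 Antagonist-mode qHTS: compound titrations added to GRE-bla HeLa cells, then dexamethasone 2 nM final; 18 h, 37 C. CCF4 FRET fluorescence normalized to dexamethasone and DMSO; IC50 from Hill fit.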

[3] = biological target: Vitamin D3 receptor (Homo sapiens) (UniProt P11473); test: qHTS assay for small molecule antagonists of vitamin D receptor signaling (AID 588541; calls by dose curve; further: potency means the concentration at half of the fitted maximal effect); conditions: HEK293T VDR-UAS-bla, beta-lactamase ratio, antagonist mode; series mostly up to 76.7 µM
Outline: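 VDR-UAS-bla HEK293T cells in 2% charcoal-stripped FBS were stimulated with 1-alpha,25-dihydroxyvitamin D3 (3 nM final) plus compound for 16 h at 37 C. The beta-lactamase CCF4 readout was normalized to 50 nM agonist and DMSO, and Hill fits gave IC50.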

[4] = biological target: Vitamin D3 receptor (Homo sapiens) (UniProt P11473); test: qHTS assay for small molecule agonists of vitamin D receptor signaling (AID 588543; calls by dose curve;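 further: 0% = DMSO basal and 100% = reference agonist control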); conditions: HEK293T VDR-UAS-bla, beta-lactamase ratio, 16 h; series mostly up to 76.8 µM
Outline: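 Agonist-mode beta-lactamase reporter: HEK293T VDR-UAS-bla cells in charcoal-stripped 2% FBS, compound series 16 h 37 C, CCF4 2 h RT. EC50 from Hill fit, scaled against DMSO and 50 nM calcitriol control.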

[5] = qHTS assay for small molecule agonists of retinoid X receptor alpha signaling (AID 588544; calls by dose curve;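 on activation: 0% = DMSO basal wells and 100% = reference agonist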); conditions: HEK293T RXRa-UAS-bla, beta-lactamase reporter, 18 h; 530 nm emission
[6] = biological target: Retinoic acid receptor RXR-alpha (Homo sapiens) (UniProt P19793); test: as above; conditions: HEK293T RXRa-UAS-bla, beta-lactamase reporter, 18 h; series mostly up to 76.7 µM
[7] = biological target: Thyroid hormone receptor beta (Homo sapiens) (UniProt P10828); test: qHTS assay for small molecule agonists of thyroid hormone receptor beta signaling (AID 588545; calls by dose curve;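 further: 0% = DMSO only and 100% = 10 nM T3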); conditions: TR-UAS-bla GripTite HEK 293, beta-lactamase ratio, agonist mode, 18 h; series mostly up to 76.7 µM
Outline: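 TR-UAS-bla-GripTite HEK 293 cells in medium with 2% charcoal/dextran FBS, 0.1 mM NEAA and 1 mM sodium pyruvate were treated with titrated compounds for 18 hrs at 37 C. Beta-lactamase reporter was read with CCF4 dye (ex 405, em 460/530 nm); EC50 from Hill fits.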

[8] = qHTS assay for small molecule antagonists of retinoid X receptor alpha signaling (AID 588546; active means well fitted inhibition curve with a large enough effect in the signal ratio, with a control signal flat, not every such curve was filed as active; the % refers to the signal ratio;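 further: cells stimulated with 9-cis-retinoic acid as agonist; on the % scale 0 is the no-effect control and ±100 the full control effect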); conditions: HEK293T RXRa-UAS-bla, beta-lactamase ratio, antagonist mode; measured here: W530 green channel, cytotoxicity proxy
Outline: (§1)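 Beta-lactamase reporter inhibition, read as CCF4 fluorescence ratio (ex 405, em 460/530 nm) after 2 h at RT. HEK293T UAS-bla cells, 2500/well, were stimulated with 9-cis-RA at 500 or 100 nM final alongside test compound for 18 h at 37 C.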

[9] = biological target: Retinoic acid receptor RXR-alpha (Homo sapiens) (UniProt P19793); test: as above; conditions: HEK293T RXRa-UAS-bla, beta-lactamase ratio, antagonist mode
Outline: as §1

[10] = biological target: Thyroid hormone receptor beta (Homo sapiens) (UniProt P10828); test: qHTS assay for small molecule antagonists of thyroid hormone receptor beta signaling (AID 588547; active means well fitted inhibition curve with a large enough effect in the signal ratio, with a control signal flat, not every such curve was filed as active; the % refers to the signal ratio;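 further: cells stimulated with 0.4 nM T3 agonist during compound exposure; on the % scale 0 is the no-effect control and ±100 the full control effect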); conditions: TR-UAS-bla HEK293, beta-lactamase ratio, antagonist mode, 18 h
Outline: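 TR-UAS-bla GripTite HEK293 cells in 2% charcoal/dextran FBS medium; compounds 0.59 nM to 92 uM with T3 at 0.4nM final, 18 h at 37 C. Beta-lactamase read by CCF4 fluorescence (460/530 nm); Hill fits gave IC50 and efficacy.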

[11] = qHTS assay for small molecule activators of the p53 signaling pathway (AID 651743; active means well fitted activation curve with a large enough effect in the signal ratio, not every such curve was filed as active; the % refers to the signal ratio; further: % of control where 0% means no effect); conditions: HCT-116 p53RE-bla, beta-lactamase FRET ratio, 16 h; activation: stronger effect = higher value
Outline: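 Following 16 hours of compound exposure at 37 C, HCT-116 cells bearing the p53RE-bla reporter were loaded with LiveBLAzer B/G FRET substrate for 2 hours at room temperature and fluorescence intensity was recorded.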

[12] = qHTS assay for small molecule activators of the nuclear factor-kappa B (NF-kB) signaling pathway (AID 651749; active means well fitted activation curve with a large enough effect in the signal ratio; the % refers to the signal ratio; further: % of control where 0% means no effect); conditions: NF-kB-bla ME-180 cells, beta-lactamase FRET ratio, 16 h; activation: stronger effect = higher value
Outline: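 In this qHTS format, compounds acting as activators increase NF-kB-driven beta-lactamase in ME-180 cells, measured as disrupted FRET after 16 hr exposure at 37C and 5% CO2.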

[13] = biological target: Peroxisome proliferator-activated receptor alpha (Homo sapiens) (UniProt Q07869); test: qHTS assay for small molecule agonists of the peroxisome proliferator-activated receptor alpha (PPARalpha) signaling pathway (AID 651778); conditions: PathHunter PPARalpha complementation, chemiluminescence, 6 h; max response: stronger effect = higher value; further: % of control where 0% means no effect
Outline: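 Enzyme-fragment complementation assay in which ligand-bound PPARalpha translocates and forms an active enzyme that generates chemiluminescence. Cells were plated overnight, exposed to compound for 6 hr at 37 C, and then given detection reagent for 60 min at room temperature.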

[14] = qHTS assay for small molecule agonists of the antioxidant response element (ARE) signaling pathway measured by Nrf2-dependant transcriptional activity (AID 720636; active means well fitted curve in the direction sought with a large enough effect in the repeat runs; an effect the other way counts as inactive or inconclusive; further: potency means the concentration at half of the fitted maximal effect; on activation: % of control where 0% means no effect); conditions: ARE-luc HepG2, Nrf2 luciferase reporter, 16 h; series mostly up to 92.4 µM
Outline: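 Quantitative HTS format in HepG2 cells stably expressing an ARE-luciferase reporter; 16 hr compound treatment at 37 C, luciferase signal detected with ONE-Glo.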

[15] = qHTS assay for small molecule agonists of the antioxidant response element (ARE) signaling pathway measured by Nrf2-dependant transcriptional activity - cell viability counter screen (AID 720653; active means well fitted curve in the direction sought with a large enough effect in the repeat runs; an effect the other way counts as inactive or inconclusive; further: on the % scale 0 is the no-effect control and ±100 the full control effect); conditions: ARE-bla HepG2 viability, CellTiter-Glo ATP luminescence, 16 h; max response: stronger effect = lower value
Outline: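 ARE-bla HepG2 cells treated with compounds for 16 h at 37C; this counter screen measures viability as intracellular ATP by CellTiter-Glo luminescence after 30 min at room temperature.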

[16] = qHTS assay for cell viability of HEK293 cells (AID 743288); conditions: ATP luminescence (CellTiter-Glo), 18 h; max response: stronger effect = lower value; further: nearly all actives have a fitted effect of over 50% in size; further: potency means the concentration at half of the fitted maximal effect
Outline: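 Readout is luciferase-coupled ATP content (CellTiter-Glo luminescence, 30 min room temperature) as a measure of metabolically competent cells. Parental HEK293 cells were plated 5 h or more before compound addition, then treated 18 h at 37 C.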

[17] = qHTS assay for cell viability of the p53RE-bla HCT-116 cell line (AID 743292); conditions: p53RE-bla HCT-116 viability, ATP luminescence, 16 h; series mostly up to 95 µM; further: on the % scale 0 is the no-effect control and ±100 the full control effect; nearly all actives have a fitted effect of over 55% in size
Outline: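 Viability of compound-treated p53RE-bla HCT-116 cells is taken from ATP-dependent luciferase luminescence. Treatment lasts 16 h at 37 C after a 5 h settling period; detection follows 30 min at room temperature.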

[18] = biological target: Nuclear receptor subfamily 1 group I member 2 (Rattus norvegicus) (UniProt Q9R1A7); test: qHTS assay for small molecule activators of the rat pregnane X receptor (rPXR) signaling pathway (AID 651751; call rule not given here; further: 0% is about no effect); conditions: rPXR reporter cells, luciferase (One-Glo), 24 h
[19] = qHTS assay for small molecule activators of the human pregnane X receptor (PXR) signaling pathway (AID 720659; call rule not given here; further: 0% is about no effect); conditions: DPX-2 HepG2 CYP3A4-luciferase, 24 h; series mostly up to 92.3 µM
[20] = qHTS assay for small molecule antagonists of peroxisome proliferator-activated receptor delta signaling (AID 588535); conditions: HEK293T PPARd-UAS-bla, beta-lactamase FRET ratio, 18 h; 460 nm channel;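 further: cells co-treated with a PPAR-delta agonist as stimulator during compound exposure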
Outline: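 Fluorescence from CCF4-loaded GeneBLAzer PPAR-delta-UAS-bla HEK293T cells (2 hrs RT loading) quantified reporter inhibition after an 18 hr, 37 C compound exposure across a titration.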

[21] = qHTS assay for environmental chemicals that activate the Aryl hydrocarbon Receptor (AhR) signaling pathway (AID 651777); conditions: 1A2-DRE human hepatoma cells, luciferase, 24 h; activation: stronger effect = higher value; further: % of control where 0% means no effect; nearly all actives have a fitted effect of over 15% in size
Outline: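 Quantitative HTS in stably transfected human liver-derived cells whose luciferase gene sits downstream of the CYP1A2 promoter and dioxin response element. After 24 hr exposure at 37 C, One-Glo luminescence was measured.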

[22] = qHTS assay for small molecule agonists of the antioxidant response element (ARE) signaling pathway (AID 651741; active means well fitted activation curve with a large enough effect in the signal ratio; the % refers to the signal ratio; further: potency means the concentration at half of the fitted maximal effect; on activation: % of control where 0% means no effect); conditions: HepG2 ARE-bla reporter, beta-lactamase FRET ratio, 16 h; series mostly up to 96 µM
Outline: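 Stably integrated ARE-beta-lactamase reporter HepG2 cells; 16 h compound incubation, 37 C; LiveBLAzer FRET substrate 2 h at room temperature; fluorescence intensity.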

[23] = biological target: Peroxisome proliferator-activated receptor gamma (Homo sapiens) (UniProt P37231); test: qHTS assay for small molecule antagonists of peroxisome proliferator-activated receptor gamma signaling (AID 588537; active means well fitted inhibition curve with a large enough effect in the signal ratio, with a control signal flat, not every such curve was filed as active; the % refers to the signal ratio;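 further: reporter cells co-stimulated with 50 nM rosiglitazone agonist during compound treatment; % of control where 0% means no effect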); conditions: HEK293 PPARg-UAS-bla, beta-lactamase ratio, antagonist mode; series mostly up to 76.8 µM
Outline: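 Fluorescence at 460 and 530 nm (405 nm excitation) reported beta-lactamase cleavage of CCF4 after 2 h room-temperature loading. HEK293 reporter cells in 1% charcoal/dextran-treated FBS had received compound and rosiglitazone for 16 h.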

Nuclear receptor subfamily 1 group I member 2 (Rattus norvegicus), sequence (Q9R1A7 whole entry, looked up): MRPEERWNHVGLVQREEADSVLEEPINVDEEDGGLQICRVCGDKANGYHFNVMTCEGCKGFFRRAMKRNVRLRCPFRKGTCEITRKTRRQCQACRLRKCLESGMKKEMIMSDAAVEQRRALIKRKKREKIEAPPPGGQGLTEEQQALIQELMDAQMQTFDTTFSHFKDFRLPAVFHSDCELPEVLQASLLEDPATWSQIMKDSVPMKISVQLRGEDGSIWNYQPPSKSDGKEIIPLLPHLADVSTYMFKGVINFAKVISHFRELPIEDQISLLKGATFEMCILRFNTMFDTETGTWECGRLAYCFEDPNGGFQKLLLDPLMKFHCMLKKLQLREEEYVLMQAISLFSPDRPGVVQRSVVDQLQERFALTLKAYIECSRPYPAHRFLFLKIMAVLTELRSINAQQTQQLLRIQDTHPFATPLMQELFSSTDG
Retinoic acid receptor RXR-alpha (Homo sapiens), sequence (P19793 whole entry, looked up): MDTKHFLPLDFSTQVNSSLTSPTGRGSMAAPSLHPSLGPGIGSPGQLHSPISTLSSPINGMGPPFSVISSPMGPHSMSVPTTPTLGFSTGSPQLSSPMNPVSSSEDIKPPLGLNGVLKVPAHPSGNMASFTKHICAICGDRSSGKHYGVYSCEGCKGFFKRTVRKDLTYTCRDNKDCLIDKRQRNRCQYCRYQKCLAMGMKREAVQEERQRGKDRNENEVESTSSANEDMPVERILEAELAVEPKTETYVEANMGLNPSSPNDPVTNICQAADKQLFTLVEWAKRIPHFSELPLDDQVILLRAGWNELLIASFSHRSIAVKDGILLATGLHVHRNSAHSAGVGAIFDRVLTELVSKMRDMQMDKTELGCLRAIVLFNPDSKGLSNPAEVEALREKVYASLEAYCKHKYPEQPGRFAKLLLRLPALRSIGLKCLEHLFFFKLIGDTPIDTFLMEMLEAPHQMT
Vitamin D3 receptor (Homo sapiens), sequence (P11473 whole entry, looked up): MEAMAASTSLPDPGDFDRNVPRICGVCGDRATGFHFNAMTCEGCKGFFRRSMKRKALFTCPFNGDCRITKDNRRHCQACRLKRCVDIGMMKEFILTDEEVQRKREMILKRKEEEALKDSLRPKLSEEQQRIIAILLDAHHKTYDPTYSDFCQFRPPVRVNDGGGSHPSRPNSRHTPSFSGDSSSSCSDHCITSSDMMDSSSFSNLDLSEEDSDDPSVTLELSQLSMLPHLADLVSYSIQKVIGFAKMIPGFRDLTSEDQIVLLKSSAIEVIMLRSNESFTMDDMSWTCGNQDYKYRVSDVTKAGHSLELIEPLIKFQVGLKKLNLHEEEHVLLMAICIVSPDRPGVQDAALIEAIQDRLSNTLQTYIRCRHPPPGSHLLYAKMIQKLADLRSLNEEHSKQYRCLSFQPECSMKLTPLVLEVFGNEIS
Peroxisome proliferator-activated receptor alpha (Homo sapiens), sequence (Q07869 whole entry, looked up, the tested form may be a part): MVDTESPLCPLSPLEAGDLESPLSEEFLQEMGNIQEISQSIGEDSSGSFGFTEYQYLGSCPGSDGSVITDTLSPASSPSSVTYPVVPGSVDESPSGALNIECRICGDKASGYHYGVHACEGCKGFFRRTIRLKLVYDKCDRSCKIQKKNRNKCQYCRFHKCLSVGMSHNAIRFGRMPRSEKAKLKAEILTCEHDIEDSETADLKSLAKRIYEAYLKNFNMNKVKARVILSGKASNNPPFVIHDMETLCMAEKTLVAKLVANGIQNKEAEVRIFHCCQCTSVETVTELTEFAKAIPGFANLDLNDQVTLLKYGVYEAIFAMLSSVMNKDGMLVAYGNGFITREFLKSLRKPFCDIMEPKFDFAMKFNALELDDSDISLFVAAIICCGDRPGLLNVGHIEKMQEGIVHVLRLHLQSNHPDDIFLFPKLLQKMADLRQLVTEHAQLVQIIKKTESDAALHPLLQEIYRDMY
Glucocorticoid receptor (Homo sapiens), sequence (P04150 whole entry, looked up): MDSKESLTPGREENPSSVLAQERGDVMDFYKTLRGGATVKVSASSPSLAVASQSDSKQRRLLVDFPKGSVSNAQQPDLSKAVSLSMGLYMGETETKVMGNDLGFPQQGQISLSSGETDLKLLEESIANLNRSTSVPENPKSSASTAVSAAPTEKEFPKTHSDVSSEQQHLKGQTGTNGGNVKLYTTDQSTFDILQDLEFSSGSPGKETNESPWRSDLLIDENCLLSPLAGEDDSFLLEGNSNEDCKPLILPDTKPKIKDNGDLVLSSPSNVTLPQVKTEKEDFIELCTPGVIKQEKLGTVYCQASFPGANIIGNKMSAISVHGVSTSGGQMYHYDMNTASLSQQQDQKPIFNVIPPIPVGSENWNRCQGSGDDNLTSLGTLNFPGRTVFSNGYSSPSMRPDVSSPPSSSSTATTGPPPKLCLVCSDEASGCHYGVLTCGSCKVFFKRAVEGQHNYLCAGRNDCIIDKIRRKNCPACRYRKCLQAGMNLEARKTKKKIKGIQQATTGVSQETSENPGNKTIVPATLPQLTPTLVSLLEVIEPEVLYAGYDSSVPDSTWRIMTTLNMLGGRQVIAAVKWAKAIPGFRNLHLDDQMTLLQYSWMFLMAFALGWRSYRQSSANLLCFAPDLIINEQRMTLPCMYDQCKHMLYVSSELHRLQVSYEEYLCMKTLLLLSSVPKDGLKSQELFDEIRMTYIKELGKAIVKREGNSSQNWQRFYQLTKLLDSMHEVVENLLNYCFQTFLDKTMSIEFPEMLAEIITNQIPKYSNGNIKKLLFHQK
Thyroid hormone receptor beta (Homo sapiens), sequence (P10828 whole entry, looked up): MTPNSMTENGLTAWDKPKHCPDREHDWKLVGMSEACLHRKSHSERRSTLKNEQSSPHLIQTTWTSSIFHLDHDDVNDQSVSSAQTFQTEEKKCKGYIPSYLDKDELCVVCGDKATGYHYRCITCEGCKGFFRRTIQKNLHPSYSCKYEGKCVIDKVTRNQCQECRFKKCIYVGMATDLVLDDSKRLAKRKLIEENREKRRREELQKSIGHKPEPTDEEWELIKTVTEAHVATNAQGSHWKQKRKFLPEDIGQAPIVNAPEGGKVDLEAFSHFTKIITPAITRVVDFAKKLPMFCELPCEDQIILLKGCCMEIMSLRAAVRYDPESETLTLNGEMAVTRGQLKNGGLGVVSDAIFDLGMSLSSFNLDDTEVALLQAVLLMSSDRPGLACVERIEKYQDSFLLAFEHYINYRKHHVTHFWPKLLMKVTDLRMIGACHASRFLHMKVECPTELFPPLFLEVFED
Peroxisome proliferator-activated receptor gamma (Homo sapiens), sequence (P37231 whole entry, looked up): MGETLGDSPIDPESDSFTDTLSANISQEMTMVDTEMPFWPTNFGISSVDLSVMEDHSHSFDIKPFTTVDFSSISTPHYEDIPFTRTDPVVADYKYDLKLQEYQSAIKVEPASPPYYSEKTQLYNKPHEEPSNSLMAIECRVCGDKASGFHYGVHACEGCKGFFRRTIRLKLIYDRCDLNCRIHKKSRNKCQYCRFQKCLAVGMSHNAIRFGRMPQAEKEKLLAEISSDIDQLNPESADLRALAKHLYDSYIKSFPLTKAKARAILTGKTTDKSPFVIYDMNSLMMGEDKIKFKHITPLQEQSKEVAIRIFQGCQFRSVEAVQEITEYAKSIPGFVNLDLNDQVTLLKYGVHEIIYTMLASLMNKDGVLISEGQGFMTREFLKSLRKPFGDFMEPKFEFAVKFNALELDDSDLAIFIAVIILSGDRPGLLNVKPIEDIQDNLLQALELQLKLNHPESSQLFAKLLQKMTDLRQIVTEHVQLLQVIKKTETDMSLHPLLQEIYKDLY

CCCCC(CC)COC(=O)CS (configuration not stated)
-9.5%: max response [8]
inactive: activation [1] 8.21% | Potency [2] | Potency [3] | outcome [4] | Potency [6] | Potency [7] | max response [9] 2.49% | activity change % (negative = inhibition) [10] 1.03% | activation [11] -0.039% | activation [12] 1.76% | max response [13] -1.44% | Potency [14] | max response [15] 1.32% | max response [16] -2.56% | Potency [17] | max response [18] 0.0458% | outcome [19]
-9.7%: max response [5]

O=C(c1ccccc1)c1ccc(O)c(O)c1O
27%: max response [5]
45.6%: max response [20]
-6.52%: max response [8]
inactive: activation [1] -16.3% | Potency [2] | Potency [3] | outcome [4] | Potency [6] | Potency [7] | max response [9] -13.1% | activation [11] -1.01% | activation [21] 3.3% | max response [13] -4.07% | Potency [14] | max response [15] -9.24% | Potency [17] | max response [18] -0.206% | outcome [19]

C=CC(=O)OCCOCC(CC)(COCCOC(=O)C=C)COCCOC(=O)C=C
active: Potency [3] 28.2 µM | Potency [22] 30.6 µM | Potency [14] 21.7 µM | Potency [16] 39.8 µM
inactive: activation [1] -19.8% | outcome [4] | activation [11] 14.9% | activation [21] 5.29% | max response [13] -0.796% | max response [15] -10.9% | outcome [19]

C=C(C)C(=O)OCC(CC)(COC(=O)C(=C)C)COC(=O)C(=C)C
inactive: activation [1] 3.82% | Potency [23] | Potency [6] | Potency [7] | max response [9] 13.1% | Potency [22] | activation [11] -3.72% | activation [12] 0.727% | activation [21] -0.628% | max response [13] -3.37% | Potency [14] | max response [15] -12% | max response [16] -15.9% | Potency [17] | max response [18] -1.04% | outcome [19]
-6.08%: max response [8]
9.24%: max response [20]
-12.4%: max response [5]
